Gal4-VP16 FLuc: counter-screen for ROR gamma inhibitors: Gal4-VP16 reporter | AID 2546 | Potency, µM (titrated, usually from 53.6 µM), inactives show at the top dose activity, negative = inhibition, actives largely listed as inhibitors | 310,000 tested, 3.5% active | Drosophila S2 Gal4-VP16 UAS-luciferase, luminescence, 20 h;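 also: Gal4-VP16 expression switched on by copper sulfate through the metallothionein promoter; potency is read from the fitted curve at half-maximal effect; % is scaled to controls: 0 for no effect and ±100 for the full control effect; nearly all actives have a fitted effect of over 50% in size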
Six1-Eya2 inh: inhibitors of human Six1/Eya2 interaction; AlphaScreen GST-Six1/His-Eya2 binding, biochemical; hits give low values; activity change, % (concentration not given with the values); 360,000 tested, 0.56% active; AID 651725; in the data active = activity change below about -65%; inconclusive = mostly about -30% to -63%; also: % is scaled to controls: 0 for no effect and ±100 for the full control effect
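Compounds are tested against tagged Six1 and Eya2 proteins bridged by glutathione donor and nickel acceptor beads; after a one-hour incubation at 37 °C without light, AlphaScreen emission is recorded.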
RORgamma inh: inhibitors of mouse ROR gamma transcriptional activity; Drosophila S2 Gal4-RORgamma UAS-luciferase reporter, 20 h; 310,000 tested, 5.4% active; Potency, µM (doses to about 53.6 µM), inactives show at the top dose activity change, negative = inhibition, usual class: inhibitors; also: potency is read from the fitted curve at half-maximal effect; % is scaled to controls: 0 for no effect and ±100 for the full control effect; nearly all actives have a fitted effect of over 60% in size
Target sequence (P51450 whole entry, looked up, the tested form may be a part): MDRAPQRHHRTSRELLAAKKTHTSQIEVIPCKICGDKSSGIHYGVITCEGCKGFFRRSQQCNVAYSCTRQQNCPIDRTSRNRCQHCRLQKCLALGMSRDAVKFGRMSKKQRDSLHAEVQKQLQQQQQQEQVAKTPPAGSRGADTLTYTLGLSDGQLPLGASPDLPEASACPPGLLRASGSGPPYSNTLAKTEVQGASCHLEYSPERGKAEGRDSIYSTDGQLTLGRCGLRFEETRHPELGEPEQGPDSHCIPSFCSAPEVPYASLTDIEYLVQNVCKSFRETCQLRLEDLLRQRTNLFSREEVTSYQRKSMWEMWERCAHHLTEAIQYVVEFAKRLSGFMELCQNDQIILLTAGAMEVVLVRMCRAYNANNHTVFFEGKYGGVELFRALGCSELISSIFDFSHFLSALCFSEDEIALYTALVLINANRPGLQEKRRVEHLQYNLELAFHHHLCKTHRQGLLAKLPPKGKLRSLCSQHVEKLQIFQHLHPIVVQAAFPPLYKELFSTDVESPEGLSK
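Using a luciferase readout, inhibitors were identified by reduced reporter activity in Drosophila cells coexpressing a copper-inducible Gal4–ROR gamma fusion and UAS-driven Photinus luciferase, incubated 20 hr after 700 uM copper sulfate.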
p53 reactivation: mutant p53 re-activation in reporter cells | H1299 p53-A138V BP100-luciferase reporter, luminescence, 24 h | Potency, µM (top dose mostly 92.2 µM), inactives show top-dose activity change, positive = activation, hits mostly activators | 320,000 tested, 0.063% active; also: potency is read from the fitted curve at half-maximal effect; % of control where 0% means no effect; nearly all actives have a fitted effect of over 45% in size
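H1299 (p53-null), stable ts p53-A138V + BP100-Luc; 1000 cells/well, Opti-MEM/10% FBS; cpd 4 pt, 1:5; 24 h, 37 deg C, 5% CO2; detection reagent 10 min RT; luminescence.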
CtBP-E1A blk: CtBP/E1A binding inhibition. AlphaScreen GST-E1A/His-CtBP binding, 1536-well; hits give low values. activity change, % (concentration not given with the values). 340,000 tested, 0.49% active. AID 651724; in the data active = activity change below about -65%; inconclusive = mostly about -30% to -63%; also: % is scaled to controls: 0 for no effect and ±100 for the full control effect
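Protein mix (5X: 125 nM each GST-E1A, His-CtBP) was incubated with pinned compound 2 h at 37 deg C in dark, in 50 mM Tris pH 8.0 buffer with 300 mM NaCl. Glutathione donor and nickel acceptor beads followed; AlphaScreen signal read after 1 h.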
Active calls of the source: *; ? = inconclusive; . = not tested or not shown; [ ] = another dose, or the depositor's remark. An excerpt weighted towards active compounds, which were near 5.4% of everything screened. Unless noted, calls follow the shape of the dose curve; as a rule, active = well fitted curve in the direction sought with a large enough effect; inconclusive = small, poorly fitted or top-dose-only effect, or another doubt; inactive = no such curve, though single readings can be large; an effect the other way counts as inactive or inconclusive.

SMILES | Gal4-VP16 FLuc | Six1-Eya2 inh | RORgamma inh | p53 reactivation | CtBP-E1A blk
Cc1ccc(/C=C/C(=O)Nc2ccccc2C(N)=O)cc1 | ? | 3 | 3.5µM* | ? | 19
CCOc1ccc(/C=N/NC(=S)NC2CC3CC2C2C=CCC32)cc1 (stereo unspecified) | 4.5µM* | -14 | 5µM* | 1% | -9
CCCn1nc(C(=O)Nc2nnc(CC)s2)c2ccccc2c1=O | -5%[10 µM] | -5 | 1% | 0% | 7
CCCNCC(O)Cn1c2ccccc2n2c(=O)cc(C)c(C#N)c12 (stereo unspecified) | -79% | 3 | 0.71µM* | 10% | 1
CCc1nnc(NC(=O)c2ccc(S(=O)(=O)N(CC)Cc3ccccc3)cc2)o1 | 0.11µM* | -20 | 0.1µM* | 9% | -23
CC1=NN(C(=O)c2ccc(C)cc2)C(O)(C(F)(F)OC(F)(F)F)C1 (stereo unspecified) | 11µM* | -1 | 6.3µM* | -1% | 1
Cc1cc(NC(=O)CSc2ccc(-c3nc4cc(C)c(C)cc4[nH]3)cn2)no1 | -16% | -2 | -5% | ? | 8
COc1cccc([C@@H]2Oc3ccc(OC)cc3/C(=N/OC[C@@H](C)[C@H](OCc3ccccc3)C(C)C)[C@@H]2O)c1 | -2%[10 µM] | . | 23%[10 µM] | . | .
CCCCN1CC(N2CCN(C)CC2)CS1(=O)=O (stereo unspecified) | . | -3 | . | . | 1
COc1ccc(-c2cc(NCCc3ccncc3)n3ncnc3n2)cc1 | ? | -1 | 4% | -8% | -12
O=C(NCCOc1ccccc1)c1ccc2c(c1)S(=O)(=O)c1cc(Cl)ccc1C2=O | . | -24 | . | 2% | -3
Cc1nn2c(=S)[nH]nc2[nH]c1=O | 1% | -3 | -1% | 7% | -22
CCOc1ccccc1Nc1nc2ccccc2n1C(C)C | -6% | -2 | 10µM* | 11% | -10
NC(=O)c1cccc(N)c1 | 2% | . | -20% | . | .
Cn1c(CSCc2ccc(Cl)c(Cl)c2)n[nH]c1=S | 4µM* | 0 | 5.6µM* | -7% | -2
Cc1ccc(Cl)cc1NC(=S)N(CCCN1CCOCC1)Cc1ccco1 | 5% | -5 | ? | 0% | 2
CC1(C)Cc2c(sc3[nH]c(=S)n(Cc4ccccc4)c(=O)c23)CO1 | 0.89µM* | 1 | 8% | -7% | 8
CCN(CC)C(=O)c1sc(NC(=O)c2ccc(OC)c([N+](=O)[O-])c2)c(C#N)c1C | -13% | . | -28% | -11% | .
CC1(C)[C@H]2CC=C(CN3CCC(N4CCC(C(=O)N5CCCC5)CC4)CC3)[C@@H]1C2 | -10% | -4 | 19% | 0% | 5
Cc1cc(C)c(OCC(=O)OCC(=O)NCc2ccco2)c(C)c1 | . | -17 | . | . | -7
Cc1ccc(C2CC2C(=O)NNC(=S)Nc2cccc(Cl)c2)cc1 (stereo unspecified) | -5% | -10 | -26% | 12% | -4
O=C1NC(=Nc2cccc(Cl)c2)SC1Cc1cccc(Cl)c1Cl (stereo unspecified) | ? | 3 | ? | -17% | 5
O=C(Cc1cccc2ccccc12)N/N=C/C=C/c1cccc([N+](=O)[O-])c1 | ? | -2 | 13µM* | -19% | 9
COc1ccccc1/C=N/NC(=O)c1csc(C)c1C | 20% | 3 | -31% | 11% | 1
COCCn1c(=O)c(-c2ccc(F)c(F)c2)nc2cncnc21 | 3% | . | -25% | . | .
SMILES | Gal4-VP16 FLuc | Six1-Eya2 inh | RORgamma inh | p53 reactivation | CtBP-E1A blk
CC(=O)N1CC[C@H]2CC(=O)CC[C@@]21C | -1%[96.6 µM] | . | 12%[96.6 µM] | . | .
NC(=O)NC(CC(=O)N1CCc2ccccc2C1)c1ccc(Cl)cc1 (stereo unspecified) | 6% | -6 | 24% | -12% | -5
N#Cc1ccc(CN2CCCC3(CCN(C(=O)c4cnccn4)CC3)C2)cc1 | -11% | . | 0% | . | .
COc1ccc(CN2CSC(=S)N(Cc3ccc(OC)cc3)C2)cc1 | 18µM* | 4 | 6.3µM* | 6% | .
Cc1ccc(N/C=C/C(=O)c2cccs2)cc1C | ? | 3 | 13µM* | -4% | 26
Cc1cccnc1NC(=S)NC(=O)c1cccs1 | 10µM* | -1 | 4µM* | ? | -3
Cc1ccccc1Nc1nc(Nc2ccccc2C)nc(SC2=NCCS2)n1 | 7.1µM* | -16 | 6.3µM* | 18% | -18
NC(=O)CSc1nnc(-c2ccc(O)cc2)n1Cc1ccco1 | -2% | -87* | -36% | 14% | -90*
CCS(=O)(=O)N1Cc2ccccc2CC1C(=O)Nc1nc(C)cs1 (stereo unspecified) | -7% | 2 | -23% | 3% | 12
COc1ccc(OC)c(NC(=O)CS(=O)(=O)Cc2ccccc2)c1 | . | -3 | . | . | 0
Cc1cccc(C)c1NC(=S)Nc1ccc(Cl)c(Cl)c1 | ? | 4 | 6.3µM* | -2% | 5
CSc1ncnc2c1ncn2CCCN1CCN(C(=O)C2CC2)CC1 | . | -1 | . | . | 3
Cc1ccc(C(=O)Cn2c3c(sc2=N)CCCC3)cc1 | ? | . | 0.79µM* | . | .
CCCCc1ccc(NC(=S)N2CCN(C(=O)OCC)CC2)cc1 | ? | -4 | 1.3µM* | . | -6
O=C(COc1ccccc1)Nc1cccc(-c2nn[nH]n2)c1 | 0% | 14 | 18% | -7% | 2
CC(=O)N(/N=C1\Sc2ccccc2C1=O)c1cccc(C)c1 | ? | -28 | 7.1µM* | ? | -25
O=C(OCc1ccccc1)C1=NNC2C(=O)N(Cc3ccccc3)C(=O)C12 (stereo unspecified) | -5% | -2 | 28% | -2% | 8
Cc1sc2nc(CN(Cc3cccs3)C(=O)C3CC3)[nH]c(=O)c2c1C | -29% | 1 | 11µM* | -13% | .
CN(CC(=O)Nc1ccc(SC(F)F)cc1)C1CCCCC1 | 0% | 0 | 22% | -3% | 0
O=C1[C@H]2[C@H]3[C@H](O)[C@H](O)C/C(=N/OC[C@@H](O)COCc4ccco4)[C@@H]3CC[C@@H]2C(=O)N1Cc1ccccc1 | -1%[10 µM] | . | 8%[10 µM] | . | .
COc1cccc(/C=C2\SC(=S)N(CCCC(=O)Nc3cc(C)on3)C2=O)c1 | 1.4µM* | 0 | 2.8µM* | -3% | 3
C(=N\Nc1ccccn1)/c1ccc(N2CCOCC2)cc1 | -30% | -10 | ? | 2% | -17
COCC(=O)N1CCC(Oc2ccc(C(=O)NCCc3ncccc3C)cc2)CC1 | -15% | 22 | 0% | 22% | 7
O=C(CSc1n[nH]c(-c2ccccn2)n1)Nc1ccc(Cl)cc1 | 0.1µM* | -91* | 2.5µM* | 8% | -92*
N/C(=N\N=C\c1ccc(Cl)cc1)N/N=C/c1ccc(Cl)cc1 | -16% | . | 14µM* | . | .
CSc1ccc(/C=N/NC(=O)c2sccc2C)cc1 | ? | 12 | 8.9µM* | ? | 0
O=C(Nc1nnc(C2=COCCO2)o1)c1ccc(Cc2ccccc2)cc1 | 3.2µM* | ? | 0.63µM* | 4% | ?
CCC1NC(=S)N(C2CCCCC2)C1=O (stereo unspecified) | ? | 4 | 11µM* | -2% | 6

Bioassay records deposited in PubChem BioAssay by National Center for Advancing Translational Sciences (NCATS).
